# Compound activity as filed in PubChem BioAssay.
# Sampled rows, rich in hits. Any-hit rate of the full collection: about 1.5%.
# MbtI inh: blocks the Mycobacterium tuberculosis siderophore enzyme MbtI. AID 493033. purified MbtI enzyme, fluorescence intensity read-out. P9WFX0. 100,000 tested, 0.89% active. inhibition, % (concentration not given with the values); in the data active = inhibition mostly above about 56%, no sharp cut-off; inactive = mostly below about 77%
# Target sequence (P9WFX0 whole entry, looked up): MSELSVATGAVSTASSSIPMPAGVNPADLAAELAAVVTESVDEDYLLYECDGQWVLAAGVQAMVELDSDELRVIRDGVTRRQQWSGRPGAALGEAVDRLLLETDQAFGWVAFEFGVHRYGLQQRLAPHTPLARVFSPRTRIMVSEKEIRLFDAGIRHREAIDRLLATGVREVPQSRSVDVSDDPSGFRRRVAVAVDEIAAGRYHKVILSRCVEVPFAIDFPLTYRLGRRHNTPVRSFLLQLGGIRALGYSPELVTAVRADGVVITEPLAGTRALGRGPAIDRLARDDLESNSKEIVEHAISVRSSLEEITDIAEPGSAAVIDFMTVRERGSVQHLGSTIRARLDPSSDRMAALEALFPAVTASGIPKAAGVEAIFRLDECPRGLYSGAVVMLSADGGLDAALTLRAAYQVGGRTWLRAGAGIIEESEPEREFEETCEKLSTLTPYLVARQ
# PV pol inh: poliovirus RNA polymerase inhibition | % elongation, % (compound at 16.7 µg/mL) | poliovirus polymerase elongation, fluorescence polarization; active compounds read low | AID 588519 | 150,000 tested, 0.66% active; in the data active = % elongation below about 90%
# AID504770: growth inhibitors of E. coli YBA685 in a screen for V. cholerae RctB (chromosome II replication) inhibitors. 130,000 tested, 0.27% active. E. coli YBA685 rctB-dependent plasmid, OD600 growth, 3 h; active compounds read low. z-score (concentration not given with the values); in the data active = z-score below about -2, passing the limit was not always enough
# MenB inh: inhibitors of Mycobacterium tuberculosis MenB enzyme; P9WNP5; MenB enzyme assay, absorbance read-out; inhibition, % (no concentration beside the values); 100,000 tested, 0.43% active; in the data active = inhibition above about 21%, passing the limit was not always enough
# * marks the source's active call; other numbers are inactive results; . = no result shown; ! = not confirmed by another sample.
SMILES,MbtI inh,PV pol inh,AID504770,MenB inh
C/C(N)=C(/C#N)C(=O)CSc1n[nH]c(-c2cccs2)n1,147,102,-0.65,-7
CCCCC(CC)C(=O)Nc1nnc(C(C)C)s1 (stereo not given),70*,99,-0.25,1
CC(=O)O/N=C/c1[nH]ncc1Br,3,100,0.1,-6
NS(=O)(=O)c1cccc(S(=O)(=O)c2ccc(Cl)c(Cl)c2)c1,67*,99,-0.2,1
c1ccc(-c2nn3c(C4COc5ccccc5O4)nnc3s2)nc1 (stereo not given),57*,92,-0.9,-35
CC1(C)Cc2c(c(N3CCNCC3)[nH]c(=S)c2C#N)CO1,95*,102,-1.6,-9
CC(O)(CNCc1ccc(Cl)cc1)CSc1ccccc1Cl (stereo not given),-2,101,-0.75,-6
COc1ccc(-c2noc(=O)n2CCCC#N)cc1OC,0,103,1.3,31*
COc1ccccc1C(=S)N1CCCCC1,32,101,1.8,-9
CCN1CCN(C(=S)N[P+](c2ccccc2)(N(CC)CC)N(CC)CC)CC1,-7,100,0.4,-18
CSc1ccc(CCNC(=O)Nc2cn(C)c(=O)c3ccccc23)cc1,-6,45*,2.1,-28
O=C(c1ccc2nc(N3C(=O)c4ccccc4C3=O)sc2c1)N1CCOCC1,0,98,0,-6
O=C(NC(=S)NCc1ccccc1)C1CCCC1,76*,99,0,-24
CCOC(=O)/C=C(\C)Sc1cc(=O)oc2ccccc12,-4,84*,-0.35,0
COc1ccc(CNC(=O)Cc2csc(N3CCCC3=O)n2)cc1,13,99,0.5,-3
COc1ccc(OC)c(-n2c(N)c(C#N)c3nc4ccccc4nc32)c1,-23,111,-2.1*,-77
O=C(OCC1CCNCC1)c1ccc(F)cc1,14,102,0.95,27*
CCCNC(=O)c1cc2sc(Cl)cc2n1C,5,101,-1.1,-12
COc1ccc(C2C(C#N)=C(N)OC(C3CC3)=C2C#N)cc1 (stereo not given),-21,104,-0.85,-5
Cc1cc(C2(c3cc(C)c(N)c(C)c3)CCCCC2)cc(C)c1N,-8,100,-0.35,-5
O=C1CC(CSc2ccc(Cl)cc2)=NN1c1nc2ccccc2s1,-6,103,0.4,-50
Cc1cc(F)c(F)c(C(=O)N2CCCCCC2)c1Cl,2,103,1.4,34*
Cc1noc(C)c1COc1ccc(C(=O)Nc2ccc(F)c(Cl)c2)cc1,-7,103,-1,8
CC1CCc2c(sc3nc(C(C)C)n4c(SCC(=O)NCc5ccco5)nnc4c23)C1 (stereo not given),5,103,0.75,27*
Cc1cc(C(=S)NC(=O)c2ccccc2)c(C)n1C,65*,102,0.8,-18
SMILES,MbtI inh,PV pol inh,AID504770,MenB inh
Cc1ccc2nc(SCC(=O)N3CCCCC3)c(C#N)cc2c1,0,102,1.1,41*
CCCNC(=O)c1nnc(Cc2ccccc2OC)o1,-2,102,-0.1,-3
O=C1c2ccccc2C(=O)c2c1oc1c3c(ccc21)OCN(CCCn1ccnc1)C3,8,84*,-0.9,-2
CCCN1CCOC(CC(=O)Nc2ccc(Br)cc2Br)C1=O (stereo not given),87*,.,0.7,.
O=c1[nH]c2cc(Br)cnc2[nH]1,1,66*,1.1,-19
CC1=NN(c2nc(-c3ccccc3)cs2)C(=O)/C1=C/c1cccs1,-1,101,1.2,4
CC(C)Sc1nnc2oc3ccc(S(=O)(=O)N(C)C)cc3n12,14,6.0*,-0.3,17
Cc1cccc(C(=O)c2c(N3CCOCC3)[nH]c(=O)c3ccccc23)c1,0,68*,-1.4,-25
COc1ccc(COCC(O)CS(=O)(=O)c2ccc(C)cc2)cc1 (stereo not given),.,.,0.65,.
O=c1c2ccccc2n2c(-c3ccc(F)c(F)c3)nnc2n1CCc1ccccc1,.,105,.,.
C1=CCC2NC(C1)Cc1ccccc12 (stereo not given),-1,103,-0.25,29*
CCN(CC)CCNC(=O)c1ccc2c(c1)sc1nc(-c3ccc(F)cc3)cn12,.,89*,.,.
COc1ccc(CN2COc3ccc4c(oc(=O)c5ccccc54)c3C2)cc1OC,.,100,.,.
CCc1ccc(OC)c(S(=O)(=O)N2CCCCC2)c1,-8,101,-0.65,-15
O=c1c2ccccc2nc2ccccn12,108,101,0.8,-2
O=C(Nc1ccccc1Cl)c1cc2c(s1)CCC2,4,102,-1.5,.
CC(C)(C)Nc1nc2c(s1)CCCC2,78*,101,-0.75,9
COc1c(O)cc2c(c1O)C1OC(CO)C(O)C(O)C1OC2=O (stereo not given),3,99,.,43*
Cc1ccc(C(=O)C2CCN(C(=O)Cc3ccccc3)CC2)cc1,-4,100,0.7,-5
CC(=NCc1cccnc1)c1c(C)[nH]n(-c2nc3ccccc3s2)c1=O,8,98,-0.15,34*
C1CCN(SN2CCCCC2)CC1,.,78*,-0.4,-67
Cc1cc(OC(=O)/C=C/c2ccc(F)cc2)cc(=O)o1,62,84*,-0.6,-38
COc1ccccc1-n1cc(C(=O)c2ccccc2O)cc(C#N)c1=O,96*,113,-0.2,-20
C=CCc1cccc(O)c1O,89*,101,-0.05,.
CC1=C/C(=N\Nc2ccccc2Cl)CC1,72*,100,-2.9,-38
SMILES,MbtI inh,PV pol inh,AID504770,MenB inh
S=c1sc2ccccc2n1CN1CCN(c2ccccn2)CC1,145,99,-0.35,-30
COC(=O)NCCSc1nnnn1-c1ccccc1,8,101,1.9,31*
C=CCNC(=S)N(C)C1CCS(=O)(=O)C1 (stereo not given),4,105,1.6,-30
O=C(/C=C/c1ccccc1)Nc1ccccc1N1CCN(c2ccccc2)CC1,-1,102,3.4,-49
CCN(CC)c1ncnc2c1cnn2-c1cccc(C)c1,.,.,1.1,.
O=S1(=O)C=C(SCCN2CCOCC2)c2ccccc21,-2,102,-3.4*,-7
CC1(C)NN=C(N)SC1=O,15,101,1.4,2
CCOC(=O)CSc1nnc(NC(=O)c2ccccc2)s1,.,.,-0.6,.
CCN(CC)C(=O)Nc1cccc(Cl)c1,0,101,0.4,33*
Cc1cccc(-c2nsc(SCC(=O)N3CCCCC3)n2)c1,49,102,0,6
COc1cccc(NC(=O)C2CC(=O)n3cnnc3S2)c1 (stereo not given),96*,.,-0.1,.
Cc1ccc2nc(-c3ccc(C)s3)c(Nc3ccc4c(c3)OCCO4)n2c1,.,84*,.,.
FC(F)(F)c1cccc(CN2CCSCC2)c1,-3,97,-0.3,-7
